RGS16-Gao HTS – modulates binding between human RGS16 and Galphao; binding response (% of control), % at 10 µM; actives 0.38% (n = 220,000); AID 1441; O15492+P09471; bead-based flow cytometry RGS16-Galphao binding, fluorescence; actives lie on both sides;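 further: Galphao activated by GDP with aluminum fluoride before binding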
RGS7-Gao reg – human RGS7-Galphao interaction regulation. P09471. Multiplexed bead flow cytometry, RGS7-Galphao binding; actives lie on both sides. binding response (% of control), % at 10 µM. actives 0.35% (n = 220,000). AID 1439; in the data active means binding response below about 49% or above about 150%; inconclusive means no clear call, values can overlap the other calls; inactive means in between;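 further: fluorescent Galphao held in activated GDP-AlF4 state binding bead-coupled RGS7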
Target sequence (P09471 whole entry, looked up): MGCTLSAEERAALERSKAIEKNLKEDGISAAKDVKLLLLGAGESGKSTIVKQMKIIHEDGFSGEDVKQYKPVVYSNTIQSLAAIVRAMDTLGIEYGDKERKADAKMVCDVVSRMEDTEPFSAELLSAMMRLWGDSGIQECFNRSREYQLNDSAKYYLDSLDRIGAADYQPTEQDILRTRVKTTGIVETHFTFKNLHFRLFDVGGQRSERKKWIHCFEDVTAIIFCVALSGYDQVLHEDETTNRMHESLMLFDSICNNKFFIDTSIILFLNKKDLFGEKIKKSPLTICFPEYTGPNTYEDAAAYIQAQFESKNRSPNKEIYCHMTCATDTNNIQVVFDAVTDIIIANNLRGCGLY
RGS4-Gao reg – modulates binding of RGS4 to human Galphao. binding response (% of control), % at 10 µM. Multiplexed bead flow cytometry; actives lie on both sides. actives 0.33% (n = 220,000); in the data active means binding response below about 49% or above about 150%; inactive means in between;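 further: fluorescent Galphao activated with aluminum fluoride binding bead-coupled RGS4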
GSH fluor – GSH bead compound fluorescence profile; GSH beads flow cytometry, compound fluorescence 488/530 nm; stronger effect = higher value; fluorescence (KMESF) at 10 µM; actives 0.25% (n = 190,000); in the data active means fluorescence above about 89;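 further: glutathione beads carrying GST-tagged Bcl family fusion proteins plus one bare bead set; values are compound well signal with DMSO vehicle wells as background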
RGS8-Gao – human RGS8-Galphao interaction regulation; P09471; multiplexed bead flow cytometry, RGS8-Galphao binding; actives lie on both sides; response (percent of control binding), % at 10 µM; actives 0.34% (n = 220,000); in the data active means response below about 60% or above about 140%; inactive means in between;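 further: Galphao activated as the GDP aluminium fluoride complex binding bead-coupled RGS8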
Avidin fluor – avidin bead compound fluorescence profile; fluorescence (KMESF) at 10 µM; actives 0.38% (n = 220,000); Avidin beads, compound fluorescence 488/530 nm, flow cytometry; stronger effect = higher value; in the data active means fluorescence above about 47
RGS4-Gao HTS – RGS4-Galphao interaction regulator (human); shares compounds with RGS16-Gao HTS; multiplexed bead flow cytometry, RGS–Galpha-o binding; RGS4–Galpha-o binding response, % at 10 µM; actives 99% (n = 1,600);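 further: fluorescently labeled Galpha-o bound to GDP with aluminium fluoride binding biotinylated RGS beads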
Target sequence (P09471 whole entry, looked up): as above
Target sequence (P49798 whole entry, looked up): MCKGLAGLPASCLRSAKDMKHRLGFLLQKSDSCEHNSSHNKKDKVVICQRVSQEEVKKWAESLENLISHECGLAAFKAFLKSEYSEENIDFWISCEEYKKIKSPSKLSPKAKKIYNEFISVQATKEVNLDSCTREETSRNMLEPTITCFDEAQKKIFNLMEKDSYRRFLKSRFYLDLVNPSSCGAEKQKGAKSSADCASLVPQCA
Biotin-avidin – interferes with biotinylated probe binding to avidin beads; 1,700 tested, under 10 active; inhibition, % at 10 µM; streptavidin beads, fluorescein-biotin binding, flow cytometry; AID 1783; shares compounds with RGS16-Gao HTS;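 active means inhibition above 50%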;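 further: median green fluorescence of gated singlet beads compared with DMSO control wells; 0% = DMSO wells and 100% = complete loss of bead fluorescence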
RGS8-Gao confirm – RGS8-Galphao interaction regulation, single point confirmation | shares compounds with RGS16-Gao HTS | bead-based flow cytometry RGS8-Galphao binding, fluorescence; actives lie on both sides | binding response (% of control), % at 10 µM | actives 3% (n = 1,700) | AID 1836; in the data active means binding response below about 72% or above about 130%; inactive means in between;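 further: Galphao activated as GDP AlF4 complex before binding bead RGS8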
RGS7-Gao single – RGS7-Galphao interaction regulation, single point confirmation | shares compounds with RGS16-Gao HTS | bead-based flow cytometry RGS7-Galphao binding; actives lie on both sides | response (percent of control binding), % at 10 µM | actives 7.8% (n = 1,700); in the data active means response below about 75% or above about 130%; inactive means in between;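 further: fluorescent Galphao activated with GDP and aluminum fluoride binding bead-coupled RGS7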
RGS16-Gao conf – confirmation of regulators of human RGS16-Galphao interaction. shares compounds with RGS16-Gao HTS. bead-based flow cytometry, RGS16-Galphao binding; actives lie on both sides. response (% of control binding), % at 10 µM. actives 4% (n = 1,700); in the data active means response below about 74% or above about 130%; inactive means in between;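 further: Galphao activated as the GDP aluminium fluoride complex binding bead-coupled RGS16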
RGS4-Gao single – RGS4-Galphao interaction regulation, single point confirmation; shares compounds with RGS16-Gao HTS; RGS4-Galphao binding, multiplexed bead flow cytometry; actives lie on both sides; binding response (% of control), % at 10 µM; actives 4% (n = 1,700); in the data active means binding response below about 74% or above about 130%; inactive means in between
RGS19-Gao conf – RGS19-Galphao interaction regulation, single point confirmation; actives 5% (n = 1,700); bead-based flow cytometry RGS19-Galphao binding; actives lie on both sides; response (percent of control binding), % at 10 µM; shares compounds with RGS16-Gao HTS; in the data active means response below about 50% or above about 160%; inactive means in between;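 further: 100% = no compound control and 0% = blank background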
Numbers without * were called inactive; i = inactive; ? = inconclusive; . = not tested or not shown; [ ] = remark or other dose. Hits are enriched below; roughly 1.2% of the tested compounds scored in any of these assays. Unless noted, how the calls were made is not given here.

SMILES | RGS16-Gao HTS | RGS7-Gao reg | RGS4-Gao reg | GSH fluor | RGS8-Gao | Avidin fluor | RGS4-Gao HTS | Biotin-avidin | RGS8-Gao confirm | RGS7-Gao single | RGS16-Gao conf | RGS4-Gao single | RGS19-Gao conf
CCNC(=S)N(Cc1ccc2c(c1)OCO2)C1CC(=O)N(c2ccc(OC)cc2)C1=O (stereo unspecified) | 32 | 82 | 85 | 19 | 71 | 5 | . | . | . | . | . | . | .
O=c1c2ccccc2nc(/C=C/c2ccc(O)cc2)n1CCc1ccccc1 | 101 | 99 | 99 | 17 | 101 | 17 | . | . | . | . | . | . | .
COc1cc(C(=O)Nc2ccc(-n3cnnn3)c(C)c2)cc(OC)c1OC | 24* | 28* | 25* | 20 | 41* | 1 | . | 0 | 108 | 106 | 117 | 105 | 121
Cc1cc(SCC(=O)Nc2ncc(Cl)cc2Cl)nc2ccccc12 | 96 | 100 | 97 | 15 | 100 | 6 | . | . | . | . | . | . | .
CS(=O)(=O)N(CC(=O)Nc1cccnc1)c1ccc2c(c1)OCCO2 | 140 | 101 | 109 | 35 | 109 | 9 | . | . | . | . | . | . | .
COc1ccc(C(=O)NCCc2nnc(SCC(=O)Nc3ccccc3F)n2C)cc1 | 107 | 166*[activator] | 111 | 21 | 100 | 80* | 111* | 1 | 100 | 95 | 98 | 98 | 104
Cc1ccc(NS(=O)(=O)c2ccc(C)c(C(=O)N3CCN(C)CC3)c2)cc1 | -37* | 80 | 69 | 4 | 80 | 3 | 69* | 1 | 98 | 98 | 102 | 97 | 107
Cc1ccc(C(=O)CNc2ccc(Cl)cc2)cc1 | 104 | 107 | 103 | 12 | 103 | 8 | . | . | . | . | . | . | .
Cc1cc(C)c(C#N)c(SCCS(=O)(=O)c2ccc(C(C)(C)C)cc2)n1 | . | . | . | 30 | . | . | . | 3 | 100 | 97 | 98 | 97 | 92
COC(=O)CC(NC(=O)Nc1ccc(C)cc1)c1cccc([N+](=O)[O-])c1 (stereo unspecified) | 20* | 4.0* | 28* | 11 | 26* | 1 | . | 0 | 104 | 101 | 104 | 100 | 116
Cc1oc(-c2ccc(Cl)cc2)nc1CSCC(=O)NCCCN1CCOCC1 | 228*[activator] | 164*[activator] | 187*[activator] | 5 | 112 | 18 | . | 0 | 102 | 101 | 105 | 102 | 105
CCOc1cc(/C=N\Nc2ccc([N+](=O)[O-])cc2)ccc1OCC(=O)Nc1ccc(C)c(C)c1 | 93 | 95 | 94 | 16 | 98 | 32 | . | . | . | . | . | . | .
COc1ccc(-n2c(SCC(N)=O)nnc2-c2cccnc2)cc1 | . | 103 | 106 | 26 | . | . | . | 1 | 102 | 101 | 100 | 101 | 96
Cc1ccc(N=Nc2ccc(O)c3ncccc23)cc1 | 10* | 65 | 68 | 3 | 71 | 4 | 68* | -4 | 102 | 96 | 106 | 96 | 84
Cc1cc(C)c2c(N)c(C(=O)NCC3CCCCC3)sc2n1 | 104 | 103 | 98 | 9 | 100 | 10 | . | . | . | . | . | . | .
COc1cc(CC(NC(C)=O)C(=O)NC2CCN(C(=O)c3cc(OC)c(OC)c(OC)c3)CC2)cc(OC)c1 (stereo unspecified) | 284 | 119 | 110 | 11 | 141*[activator] | 10 | 110* | -1 | 102 | 105 | 103 | 104 | 102
Cn1c(SCC(=O)N/N=C/C=C\c2ccccc2[N+](=O)[O-])nc2ccccc21 | 23* | 93 | 89 | 5 | 73 | 1 | 89* | i | 105 | 106 | 104 | 106 | 103
O=C(COc1ncnc2ccccc12)N1CCN(S(=O)(=O)c2ccccc2)CC1 | 89 | 99 | 98 | 21 | 99 | 12 | . | . | . | . | . | . | .
COc1cc(C(=O)Nc2ccc(N(C)C)cc2)cc(OC)c1OC | 98 | 98 | 99 | 6 | 100 | 7 | . | . | . | . | . | . | .
O=C(CSc1nc2ccc([N+](=O)[O-])cc2s1)c1ccc2ccccc2c1 | 5.0* | ? | 3.0* | . | 31* | 0 | . | 1 | 101 | 106 | 104 | 105 | 109
CCOC(=O)CSc1nc2ccccc2c(=O)n1CC1COc2ccccc2O1 (stereo unspecified) | -138 | -14* | -26* | 18 | 0.8* | -4 | . | -6 | 116 | 130*[activator] | 120 | 124 | 122
O=C(Nc1ccc(Oc2ccccc2)cc1)C1CCCO1 (stereo unspecified) | 89 | 93 | 94 | 27 | 97 | 17 | . | . | . | . | . | . | .
Cc1cc(NC(=O)CN2C(=O)NC3(CCC(C)CC3)C2=O)no1 (stereo unspecified) | -10 | 23* | 24* | 10 | 23* | -1 | . | i | 99 | 100 | 100 | 104 | 101
C(=N\c1nc2ccccc2n1CCN1CCCCC1)/c1ccc2c(c1)OCO2 | 100 | 97 | 100 | 24 | 105 | 11 | . | . | . | . | . | . | .
O=C(CCc1nc2ccccc2c(=O)[nH]1)Nc1ccc(Cl)c(Cl)c1 | 9.1* | 86 | 86 | 4 | 69 | 7 | 86* | 2 | 102 | 102 | 101 | 98 | 107
CN(C)c1nc(C=C(C#N)C#N)c(Cl)n1-c1ccc(F)cc1 | 100 | ? | 104 | 12 | 101 | 9 | . | . | . | . | . | . | .
COc1cc2c(cc1NC(=O)CSc1nc3ccc(C)cc3[nH]1)oc1ccccc12 | 121 | 101 | 100 | 10 | 107 | 14 | . | . | . | . | . | . | .
C=CCn1c(SCC(=O)N2N=C(c3ccco3)CC2c2ccco2)nnc1-c1ccncc1 (stereo unspecified) | 68 | 92 | 93 | 16 | 84 | 10 | . | . | . | . | . | . | .
COc1ccccc1Nc1nc(N)nc(CN2CCC(Cc3ccccc3)CC2)n1 | -461 | 162*[activator] | 178*[activator] | 30 | 165*[activator] | 9 | . | 1 | 95 | 95 | 97 | 97 | 89
CN(C)S(=O)(=O)c1cccc(NC(=O)COC(=O)COc2ccc(Br)cc2)c1 | 98 | ? | 93 | . | 99 | 20 | . | . | . | . | . | . | .

Compound activity as filed in PubChem BioAssay.
